Assay results taken from PubChem BioAssay.
Unmarked numbers belong to inactive results.

Assay: viability profiling in MM1S myeloma cells – cell-based, resazurin fluorescence, basal, 24 h, PK04 Diversity Set, profiling panel (AID 1174);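 also: MM1S multiple myeloma cell line; test concentration not given here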
Settings: higher = more signal, called active from +8 up or from −8 down

SMILES	z-score
C=C(CCCC)/C(=C/C[C@@H](OC(=O)c1ccncc1)c1ccc(OCCO)cc1)c1cc(C(=O)OC)ccc1OC	0.234
C=C(C)[C@@H]1CC=C(C(O)C2C=CC3C(=O)N(C)C(=O)C3N2Nc2ccccc2)CC1 (stereo not given in full)	-1.03
O=C1N[C@@H](Cc2ccccc2)C(=O)N2[C@@H]1C[C@@H](C(=O)O)[C@H]2c1cccc(OCCO)c1	-0.0089
COC(=O)C(CC#Cc1ccc2c(c1)[C@]1(C(=O)N2)[C@H](c2ccc(OCCO)cc2)N2[C@H](c3ccccc3)[C@H](c3ccccc3)OC(=O)[C@H]2[C@@H]1C(=O)Nc1nc2ccccc2s1)C(=O)OC	0.932
C=CCN1C(=O)[C@@]2(Cc3ccccc31)N=C(c1ccc(OCCCO)cc1)O[C@H]2c1ccccc1	-2.21
